PriA SSB inh: inhibitors of Klebsiella pneumoniae PriA binding to SSB C-terminal tail. AlphaScreen SSBct-PriA binding, biotinylated peptide. hit rate 0.6% among 430,000. inhibition, % at 33 µM. AID 1272365; in the data active = inhibition mostly above about 37%, no sharp cut-off; inactive = mostly below about 20%
Mtb betalactam: beta-lactam sensitization of Mtb H37Rv; M. tuberculosis H37Rv growth with meropenem, percent inhibition; inhibition, % at 25 µM; hit rate 0.27% among 330,000;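 note: growth measured after seven days incubation then overnight dye step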
Mtb UGM inh: Mtb UDP-galactopyranose mutase inhibition; P9WIQ1; purified UGM, fluorescence polarization probe displacement; inhibition, % at 10 µM; hit rate 0.06% among 320,000; AID 504406; in the data active = inhibition above about 10%, passing the limit was not always enough; inconclusive = no clear call, values can overlap the other calls
RecA intein inh: inhibitors of M. tuberculosis RecA intein splicing. P9WHJ3. cell-free RecA intein splicing, fluorescence. inhibition, % (no concentration beside the values). hit rate 0.75% among 290,000; in the data active = inhibition above about 30%; inconclusive = no clear call, values can overlap the other calls
Target sequence (P9WHJ3 whole entry, looked up): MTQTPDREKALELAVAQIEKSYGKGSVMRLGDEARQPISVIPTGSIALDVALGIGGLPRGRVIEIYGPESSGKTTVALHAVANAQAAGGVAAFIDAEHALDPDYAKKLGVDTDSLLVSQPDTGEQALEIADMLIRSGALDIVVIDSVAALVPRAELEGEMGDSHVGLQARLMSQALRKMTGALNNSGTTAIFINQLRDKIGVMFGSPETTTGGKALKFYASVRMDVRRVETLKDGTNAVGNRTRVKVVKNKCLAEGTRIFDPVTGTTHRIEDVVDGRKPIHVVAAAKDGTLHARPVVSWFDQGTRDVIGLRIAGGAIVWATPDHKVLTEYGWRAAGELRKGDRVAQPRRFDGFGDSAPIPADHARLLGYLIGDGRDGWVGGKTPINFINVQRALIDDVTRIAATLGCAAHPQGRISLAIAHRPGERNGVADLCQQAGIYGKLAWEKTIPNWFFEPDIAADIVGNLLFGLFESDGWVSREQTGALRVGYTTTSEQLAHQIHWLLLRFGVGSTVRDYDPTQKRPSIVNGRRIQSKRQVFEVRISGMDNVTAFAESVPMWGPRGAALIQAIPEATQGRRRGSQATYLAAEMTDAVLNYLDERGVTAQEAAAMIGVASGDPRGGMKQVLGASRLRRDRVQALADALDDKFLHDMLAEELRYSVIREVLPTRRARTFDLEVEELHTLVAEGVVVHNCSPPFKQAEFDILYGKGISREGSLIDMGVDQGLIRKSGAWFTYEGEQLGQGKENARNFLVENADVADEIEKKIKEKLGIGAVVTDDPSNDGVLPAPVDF
Rv3671c protease: inhibits the M. tuberculosis serine protease Rv3671c. P9WHR9. inhibition, % at 5.96 µM. hit rate 0.048% among 320,000; in the data active = inhibition above about 38%;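 note: extracellular domain of Rv3671c used as enzyme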
GFP chromo cs: counter-screen: blocks GFP chromophore formation. shares compounds with RecA intein inh. cell-free GFP chromophore formation, fluorescence. EC50, µM. hit rate 83% among 2,100
Numbers stand for hits; 0 = inactive; ? = inconclusive; - = no result shown. Compounds with a hit are over-represented: about 1.1% of the library has one in this group of screens. Unless noted, the rule behind the calls is not given here.

SMILES | PriA SSB inh | Mtb betalactam | Mtb UGM inh | RecA intein inh | Rv3671c protease | GFP chromo cs
C#CCOc1ccc(/C=C2/C(=O)N(c3cccc(C(=O)O)c3)N=C2C)cc1OC | 0 | 0 | 0 | 71.5 | 0 | 3.37
CN(C)S(=O)(=O)c1cccc(NC(=S)N/N=C/c2cc(Br)ccc2O)c1 | - | 0 | 0 | 0 | 0 | -
O=c1[nH]c(Nc2ccccc2)cc2ccccc12 | 0 | 0 | 0 | 63.6 | 0 | ?
Cc1nn(-c2ccccc2)c2c1C(c1cccs1)C(C#N)=C(N)O2 (stereo unspecified) | 0 | 0 | 0 | 91.9 | 0 | 9.81
N#CC1=C(N)Oc2n[nH]c(-c3ccc(F)cc3)c2C1c1cccnc1 (stereo unspecified) | 0 | - | - | 75.4 | - | 15.6
CCCCCN1N=C(C)CC1=O | 0 | 0 | 0 | 78.7 | 0 | 13.1
CC(Oc1ccc(F)cc1)C(=O)Oc1ccc(N(C)S(=O)(=O)c2ccccc2)cc1 (stereo unspecified) | 0 | 0 | 0 | 38.6 | 0 | 0
Cc1[nH]nc2c1C1(CCN(C(=O)c3ccccc3)CC1)C(C#N)=C(N)O2 | 0 | 0 | 0 | 78.6 | 0 | 12.5
CCn1c(Cl)c(C=O)s/c1=N\S(=O)(=O)c1ccccc1 | - | 0 | 0 | 88.9 | 0 | 14.7
O=C(Cc1ccc(F)cc1)Nc1nnc(-c2ccccn2)o1 | 0 | - | - | - | - | -
Cc1nnc(NC(=O)c2cn(Cc3ccccc3)nc2OCc2ccccc2)s1 | 0 | - | - | - | - | -
COc1ccc(Oc2ccccc2/C=N/O)cc1 | - | 0 | 0 | 0 | 0 | -
O=C(CN1C(=O)c2ccccc2C1=O)c1ccccc1 | 0 | 0 | 0 | 0 | 0 | -
COc1ccc(C(=O)c2c(C(F)(F)F)oc3c2C(=O)c2ccccc2C3=O)cc1OC | 0 | 0 | 0 | 66.8 | 0 | 11.4
CC1=C(CC(=O)c2ccccc2)C(=O)c2ccccc2C1=O | 0 | 0 | 0 | 43 | 0 | 26
CCc1ccc(C2C(C#N)=C(N)C(C#N)(C#N)C3=CCC(C(C)(C)C)CC32)cc1 (stereo unspecified) | 0 | 0 | 0 | 30.4 | 0 | 15.2
N#CCCn1[nH]c(-c2ccccc2)cc1=O | 0 | 0 | 0 | 97 | 0 | 5.1
CC(/C=N/NC(=O)Cc1cc(=O)[nH][nH]1)=C\c1ccccc1 | - | 0 | 0 | 89 | 0 | 6.7
COc1ccc(-c2noc(-c3ccccc3C(=O)N3CCOCC3)n2)cc1 | 0 | 0 | 0 | 0 | 0 | -
O=C(NCc1cccc2ccccc12)N1CCOC(c2ccc(C(F)(F)F)cc2)C1 (stereo unspecified) | 0 | - | - | - | - | -
Cc1cc(Br)cc2c1NC(=O)C2(c1c(C)n(C)n(-c2ccccc2)c1=O)c1c(C)n(C)n(-c2ccccc2)c1=O | 0 | 0 | 0 | 0 | 0 | -
CC(C)N1CCC(CNC(=O)COc2ccc(Cl)cc2Cl)CC1 | 0 | - | - | - | - | -
CC(=O)c1c(Cl)nc2cccc3c2c1-c1ccccc1C3=O | 0 | 0 | 0 | 33.3 | 0 | 0
O=C(NN=CC1C(=O)NC(=S)N(c2ccccc2)C1=O)c1ccc(O)cc1 (stereo unspecified) | 0 | - | - | - | - | -
COc1cccc(C=NN2C(=O)CSC2=S)c1O | 0 | - | - | - | - | -
SMILES | PriA SSB inh | Mtb betalactam | Mtb UGM inh | RecA intein inh | Rv3671c protease | GFP chromo cs
COc1cc(C(=O)Nc2ccccc2OC(F)(F)F)on1 | 0 | - | - | - | - | -
COc1ccc(Cl)cc1S(=O)(=O)NCC1CCN(Cc2ccccc2)CC1 | 0 | - | - | - | - | -
O=C(Nc1nc(-c2ccccn2)cs1)c1ccc(C(=O)c2ccccc2)cc1 | 0 | - | - | - | - | -
CCSc1cc(C2C(C#N)=C(N)Oc3n[nH]c(C)c32)c(C)o1 (stereo unspecified) | 0 | 0 | 0 | 77 | 0 | 15
CC1CN(C(=O)Cn2cnc3c(nnn3-c3ccc(OC(F)(F)F)cc3)c2=O)CC(C)O1 (stereo unspecified) | 0 | - | - | - | - | -
Nc1ccc(N2CCOCC2)c2nonc12 | 0 | 0 | 0 | 94.9 | 0 | 23.5
COc1cc(-c2ccc(NC(=O)c3ccc(S(=O)(=O)N4CC(C)CC(C)C4)cc3)c(OC)c2)ccc1NC(=O)c1ccc(S(=O)(=O)N2CC(C)CC(C)C2)cc1 (stereo unspecified) | 0 | - | - | - | - | -
CC(C)[C@H](NC(=O)OC(C)(C)C)c1nnc(S(=O)(=O)Cc2c(F)cccc2Cl)o1 | 0 | 0 | 0 | 56 | 0 | 23
O=c1[nH]c(Nc2ccccc2)cc2cc(Br)ccc12 | 0 | 0 | 0 | 89.7 | 0 | 6.01
COc1cc(C2CC(c3cccs3)=NN2C(=O)CCl)ccc1OC(F)F (stereo unspecified) | 0 | 0 | 0 | 80 | 0 | 1.8
N#Cc1c(N2CCCC2)nc(N)c2c(N)nc(N3CCCC3)cc12 | 0 | 0 | 0 | 57.8 | 0 | 0.243
O=C(CCCn1nc(-c2ccco2)ccc1=O)Nc1nc2ccccc2s1 | 0 | - | - | - | - | -
S=c1[nH]nc(-c2ccco2)n1N=Cc1ccc(Cl)cc1 | 0 | - | - | - | - | -
CCN(Cc1ccccc1)S(=O)(=O)c1ccc(C(=O)N(CCCN(C)C)c2nc3cc(C)cc(C)c3s2)cc1 | 42.6 | 0 | 0 | 31.4 | 0 | 0
O=S(=O)(N[C@H]1C[C@@H](NS(=O)(=O)OCC(Cl)(Cl)Cl)C2CCCCC21)OCC(Cl)(Cl)Cl (stereo partly specified) | 0 | 0 | 0 | 31.6 | 0 | 0
O=[N+]([O-])c1cc([N+](=O)[O-])c2c(=Nc3ccccc3)n(-c3ccccc3)n(O)c2c1 | 63.0 | 0 | 0 | 74.1 | 0 | 4.08
COc1cccc(N=Nc2c(C)[nH]n(-c3ccccc3)c2=O)c1 | 0 | 0 | 0 | 0 | 0 | -
[O-][N+]1=c2ccc(Nc3ccccc3)cc2=NC12CCCCC2 | 57 | 0 | 0 | 80 | 0 | 11
Cc1ccc(-c2[nH]nc3c2C(C)C(C#N)=C(N)O3)cc1 (stereo unspecified) | 0 | 0 | 0 | 88.2 | 0 | 0.496
CC(=O)c1cccc(NC(=O)CSc2ncc(C(=O)Nc3ccccc3)c(=O)n2C)c1 | 0 | 0 | 0 | 37 | 0 | 0
N#Cc1ccc(Oc2ccc(N3C(=O)C4C5C=CC(C5)C4C3=O)cc2)cc1 (stereo unspecified) | 0 | - | - | - | - | -
N#Cc1cccnc1N1CCC(CNC(=O)NCc2ccccc2)CC1 | 0 | - | - | - | - | -
Oc1ccc(CNc2ccc(Br)cc2)c2cccnc12 | 0 | - | - | - | - | -
COc1cc(C2C(C#N)=C(N)Oc3n[nH]c(-c4cccnc4)c32)cc(Br)c1O (stereo unspecified) | 0 | 0 | 0 | 81.0 | 0 | 14.2
CC(C)NC(=S)NC(c1ccccc1)(c1ccccc1)c1ccccc1 | 0 | 0 | 0 | 32 | 0 | 0
SMILES | PriA SSB inh | Mtb betalactam | Mtb UGM inh | RecA intein inh | Rv3671c protease | GFP chromo cs
O=C(CCS(=O)NCc1ccccc1)NCc1ccccc1 (stereo unspecified) | - | 0 | 0 | 59.2 | 0 | 0
CCn1c(SCC(=O)Nc2nc(-c3ccc(C)cc3)cs2)nnc1-c1ccccc1O | 0 | 0 | 0 | 37.9 | 0 | 0
C/C=C/C(=O)Nc1cc(C)nn1-c1nc2c(c(=O)[nH]1)CCC2 | 0 | - | - | - | - | -
Cc1cccc(NC2=C/C(=N/S(=O)(=O)c3cccs3)c3ccccc3C2=O)c1 | - | 0 | 0 | - | 0 | -
CC(=O)c1cccc(-c2ccc3c(=O)[nH]c(Nc4ccccc4)cc3c2)c1 | 0 | 0 | 0 | 93.8 | 0 | 8.56
COC(C)(CNS(=O)(=O)c1cnn(C)c1)c1ccccc1F (stereo unspecified) | 0 | - | - | - | - | -
O=S(=O)(CCSc1nc2ccccc2o1)c1nc2ccccc2s1 | 0 | 0 | 0 | 0 | 0 | -
COCCCNC(=O)c1nc(-c2cnccn2)no1 | 0 | - | - | - | - | -

Assay outcomes (PubChem BioAssay)
